tim10-1 inh = growth inhibitors of tim10-1 mutant yeast | 2.2% of 330,000 active | S. cerevisiae tim10-1 ts strain growth, BacTiter-Glo, 24 h | inhibition, % at 20 µM;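 active = inhibition of at least 40%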;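 also: mutant grown at 25 °C; 0% = DMSO wells with yeast and 100% = wells holding no yeast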
V-ATPase pH = yeast V-ATPase proton transport regulation by pHLuorin. response, % at 10 µM. 0.37% of 350,000 active. S. cerevisiae, pHLuorin cytosolic pH fluorescence; in the data active = response mostly above about 7.3%, no sharp cut-off; inactive = mostly below about 5.4%; also: actives read high
SKKanGAS inh = blocks kanamycin growth of S. pyogenes SKKanGAS strain | 1.3% of 300,000 active | BacTiter-Glo, 6 h | inhibition, % at 7.5 µM;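 active = mean replicate score, as percent of positive control median, at least 50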;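 also: strain carries kanamycin resistance gene driven by streptokinase promoter and grows in 40 µg/ml kanamycin; loss of luminescence reflects streptokinase promoter inhibition or plain growth inhibition; 0% = median of DMSO wells and 100% = positive control at its reference dose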
tim23-1 inh = tim23-1 yeast growth inhibition; S. cerevisiae tim23-1 growth, BacTiter-Glo luminescence, 24 h; inhibition, % at 20 µM; 1.3% of 330,000 active; AID 463212;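 active = growth inhibition of the mutant yeast at or above 50%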;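 also: temperature-sensitive mutant grown at 25 °C; plate controls were DMSO-treated mutant yeast for no effect and medium wells lacking yeast for full effect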
PfHsp90 yeast 2 = growth inhibition of yeast expressing Plasmodium Hsp90. 0.32% of 310,000 active. S. cerevisiae expressing PfHsp90, BacTiter-Glo ATP, 48 h; yeast lacking PDR1 and PDR3 efflux regulators. inhibition, % at 9.4 µM;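 active = every replicate shows inhibition above about 80%, whatever the replicate mean, limit read from the data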;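 also: 0% = DMSO neutral controls and 100% = 20 µM radicicol positive controls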
TIM10 inh = inhibits growth of TIM10 yeast strain; S. cerevisiae TIM10 strain growth, BacTiter-Glo luminescence, 24 h; inhibition, % at 10 µM; 1.4% of 330,000 active; AID 463195;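 active = inhibition of 40% or more at the single tested concentration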;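 also: wild-type TIM10 isogenic control strain grown at permissive 25 °C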
Numbers without * were called inactive; / = no result given. A selection: hits, their analogues and other compounds. The true share with any hit is near 4.6%.

SMILES	tim10-1 inh	V-ATPase pH	SKKanGAS inh	tim23-1 inh	PfHsp90 yeast 2	TIM10 inh
CCC(C)n1c(NC(=O)c2ccccc2)c(C#N)c2nc3ccccc3nc21 (stereo not drawn)	13	-1	69*	31	-2	8
O=C(Oc1ccc(Cl)c2cccnc12)c1cccnc1	25	-3	68*	29	112*	7
O=C(CCC(=O)Nc1ccc(Br)cc1)N/N=C/c1ccccc1O	-2	4	83*	17	-18	20
CC(C)=CCN1CCN(Cc2ccc(Sc3nncn3C)o2)CC1CCO (stereo not drawn)	8	3	-1	1	11	5
COc1ccc(NC(C)=O)cc1NC(=O)CN1CCN(S(=O)(=O)c2ccc(C(C)C)cc2)CC1	-11	19*	-6	-10	-5	-1
O=C1S/C(=C\c2ccc(N3CCOCC3)o2)C(=O)N1Cc1ccc(F)cc1	33	0	/	17	13	19
Cc1cccc2sc(NC(=O)c3ccc(NS(=O)(=O)c4cccs4)cc3)nc12	16	2	79*	18	-10	0
O=C(NCCc1ccccc1)c1ccc2c(=O)[nH]c3c(C(=O)NCC4CCCO4)sc(=S)n3c2c1 (stereo not drawn)	12	0	44	20	-33	7
C=CC1=C(C(=O)O)N2C(=O)[C@@H](NC(=O)/C(=N\O)c3csc(N)n3)[C@H]2SC1 (stereo in doubt)	5	-2	107*	-17	-4	3
Cc1cc(C)nc(NC(=O)c2ccc(Cl)cc2[N+](=O)[O-])c1	19	-1	2	27	16	11
Cc1ccccc1N1C(=O)CC(N(O)c2ccccc2)C1=O (stereo not drawn)	18	3	-2	19	16	7
Cc1csc(NC(=O)c2cccn2C)n1	2	-1	15	15	-8	8
CCc1sc(C(=O)Nc2ccc(N3CCOCC3)cc2)cc1C	24	-1	/	26	-4	1
NNc1ccc(S(=O)(=O)N2CCCCC2)cn1	10	1	/	26	22	-7
Cc1ccc(C(=O)C2=C(O)C(=O)N(Cc3ccco3)C2c2cccc(Br)c2)o1 (stereo not drawn)	-3	2	52*	4	1	-3
CC(C)(C)c1ccc2c(c1)OC(C(=O)N/N=C/c1ccc([N+](=O)[O-])o1)CO2 (stereo not drawn)	-49	-3	66*	28	/	6
CN(C(=O)COC(=O)c1ccccc1C(=O)c1ccccc1)c1ccccc1	15	1	/	42	4	13
O=C(NCCOc1ccc(F)cc1)C1CCC(=O)N(CCc2ccccn2)C1 (stereo not drawn)	1	1	2	2	-8	7
CC(=NNC(=S)N1CC2CCC(CC2)C1)c1cnccn1	/	3	/	/	145*	/
Cc1ccc(Cl)cc1NC(=O)c1cc2ccccc2cc1O	1	1	97*	17	-34	-2
Cc1cc2c(cc1S(=O)(=O)Nc1ccc(OC(F)(F)F)cc1)OCC(=O)N2	32	0	9	12	5	12
CC(C)=CCc1c(-c2ccc(O)cc2O)oc2c3c(cc(O)c2c1=O)OC(C)(C)C=C3	26	/	108*	39	/	16
Nc1nc(-c2ccccn2)nc(N)c1Cc1ccccc1F	-41	-1	79*	-16	-5	-41
CSc1cccc(NC(=O)CNC(=O)C2CCCCC2)c1	9	1	30	19	-11	0
COc1ccc(OC)c(S(=O)(=O)N2CCCC(C(=O)NCCN3CCOCC3)C2)c1 (stereo not drawn)	-6	2	-1	12	-13	0
SMILES	tim10-1 inh	V-ATPase pH	SKKanGAS inh	tim23-1 inh	PfHsp90 yeast 2	TIM10 inh
Cc1ccc(NC(=O)c2nc[nH]c2C(=O)N[C@@H](C)c2ccccc2)cc1	36	2	66*	48	/	31
CC12CCC=CC1=C(C=O)C1C2CCC2(C)C(O)CCC12 (stereo not drawn)	/	0	/	/	-3	/
CCn1c(=O)c(C(=O)NNC(=O)c2ccccc2)c(O)c2ccccc21	-19	-1	53*	7	-3	-16
COCCn1c(N)c(N(Cc2ccccc2)C(=O)COc2ccccc2F)c(=O)[nH]c1=O	12	-3	/	12	24	-3
O=C(O)c1ccc2c3c(ncnc13)-c1ccccc1C2=O	-4	/	59*	20	/	22
Cc1ccc(Cl)cc1N1CCN(C(=O)c2cn(C)c(=O)c3c2c2ccccc2n3C)CC1	34	-3	82*	24	-32	11
O=C(OCc1nnc(-c2ccc([N+](=O)[O-])cc2)o1)c1ccc(F)c(S(=O)(=O)N2CCOCC2)c1	33	17*	/	3	/	6
CCOC(=O)c1ccc(NC(=S)NCCc2ccc(F)cc2)cc1	37	-1	-4	22	2	35
Cc1cc(C)c2nc(NNC(=O)c3ccc(S(=O)(=O)N4CCc5ccccc5C4)cc3)sc2c1	-27	3	78*	8	45	-23
CC(C)(C)c1ccc(-c2noc(-c3ccc4c(c3)CCO4)n2)cc1	35	1	82*	5	9	16
CC(=O)O[C@H]1C[C@@]2(C)[C@@H](C[C@@H](O)[C@H]3[C@@]4(C)CC[C@@H](O)[C@@H](C)[C@@H]4CC[C@@]32C)/C1=C(\CCC=C(C)C)C(=O)O	7	-3	109*	-5	1	7
CC(=O)Nc1cccc(NC(=O)c2cccc3cccnc23)c1	4	3	1	9	5	-5
NNc1nc2ccc(F)cc2s1	13	0	3	20	2	5
CCN(CC)C(=O)c1[nH]cnc1C(=O)NCc1ccccc1	26	-2	/	2	5	-2
Cn1c(SCC(=O)N2CCCC2)nc2ccccc21	-4	-3	-6	-6	-3	-17
c1ccc2c(Nc3nc4c(s3)CCCC4)cccc2c1	36	5	57*	28	/	16
COc1cc(N2C(=O)C=CC2=O)c(OC)cc1Cl	40	8	2	-12	109*	12
O=C(Nc1cc(C(=O)N2CCN(c3ccccc3O)CC2)ccc1Cl)c1cccs1	-22	-1	0	1	-3	-9
O=[N+]([O-])c1ccc(O)c(/C=N/Nc2ccccn2)c1	/	14	-3	/	111*	/
Cc1c(N=C2C(=O)Nc3ccccc32)c(=O)n(-c2ccccc2)n1C	10	9.3*	-2	7	-2	-4
O=C(NC(=S)NNC(=O)c1cc2ccccc2cc1O)c1ccco1	7	3	98*	-18	/	18
Cc1ccc(S(=O)(=O)Nc2ncccn2)cc1	-5	2	0	9	-5	6
Cc1ccc2c(c1)C1CN(C)CCC1N2S(=O)(=O)c1ccccc1F (stereo not drawn)	-3	-2	/	-1	-2	0
Cc1nnc(SCC2=C(C(=O)O)N3C(=O)C(NC(=O)C(C)n4nc(C(F)(F)F)cc4C)C3SC2)s1 (stereo not drawn)	9	3	103*	12	3	2
Nc1c(C(=O)Nc2nc3ccccc3s2)sc2nc(-c3cccs3)ccc12	21	-49	50*	3	-23	7
O=C1c2ccsc2SCCN1Cc1c(Cl)cccc1Cl	28	1	11	45	/	26
